Assay outcomes (PubChem)
Pf growth 96h – P. falciparum growth inhibition at 96 hours; AID 504834; Potency, µM (highest dose often 28.7 µM), for the others: at the top dose activity change, negative = inhibition, hits mostly inhibitors; P. falciparum luciferase reporter growth, 96 h; 320,000 tested, 6.9% active; further: potency means the concentration at half of the fitted maximal effect; on the % scale 0 is the no-effect control and ±100 the full control effect
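Infected RBCs, 2% Hct / 0.05% parasitemia final; luciferase-reporter P. falciparum; cpd 96 h, 37 C, 5% CO2; luciferase detection reagent; luminescence.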
CHX counter – affects cycloheximide protein synthesis inhibition readout, counter-screen; 300,000 tested, 12% active; max response, %; cell reporter, cycloheximide protein synthesis inhibition counterscreen; in the data active means max response mostly above about 13%, no sharp cut-off; inactive means mostly below about 14%; further: read at 38.3 µM for the half of the compounds with a filed dose; 0% is about no effect
HCMV inh – human cytomegalovirus inhibition | activity change, negative = inhibition, % at 57.5 µM | 410,000 tested, 4.5% active | AID 1259415 | HFF cells, HCMV-luciferase reporter, 72 h; stronger effect = lower value; in the data active means activity change below about -60%; inconclusive means no clear call, values can overlap the other calls; inactive means above about -39%; further: on the % scale 0 is the no-effect control and ±100 the full control effect
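Two-dose cell screen: HFF monolayers treated with compounds and infected with luciferase-expressing HCMV at 1 PFU/cell, 72 h at 37C, then lysed for luciferase measurement.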
Shiga toxin inh – blocks Shiga toxin action in Vero cells | inhibition, % at 38.7 µM | Vero cells, Shiga toxin protein synthesis inhibition reporter | 290,000 tested, 9.2% active; in the data active means inhibition mostly above about 28%, no sharp cut-off; inactive means mostly below about 43%; further: 0% is about no effect
Pf growth 48h – inhibits P. falciparum growth in the first generation, 48 h. 310,000 tested, 5.9% active. Potency, µM (top dose mostly 28.7 µM), without a hit: at the highest dose activity change, negative = inhibition, usual class: inhibitors. P. falciparum luciferase growth in erythrocytes, 48 h; further: potency means the concentration at half of the fitted maximal effect; on the % scale 0 is the no-effect control and ±100 the full control effect
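Erythrocytes infected with P. falciparum carrying an integrated firefly luciferase reporter (2% hematocrit, 0.1% parasitemia final) were exposed to compounds in RPMI 1640 with 0.5% Albumax at 37 C, 5% CO2. Growth inhibition was scored as reduced luminescence.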
* hit, by the source's call; i = inactive; ? = inconclusive; · = not tested or not shown; ! = not active in a repeat. A selection: hits, their analogues and other compounds. The true share with any hit is near 20%. Unless noted, the call rests on the fitted dose curve; in most records, active means well fitted inhibition curve with a large enough effect; inconclusive means small, poorly fitted or top-dose-only effect, or another doubt; inactive means no such curve, though single readings can be large or run the other way.

SMILES	Pf growth 96h	CHX counter	HCMV inh	Shiga toxin inh	Pf growth 48h
CC1=CS/C(=C(/C#N)C(=O)NCc2ccco2)N1c1ccccc1	-17%	-6	?	-13	·
COc1ccc(N(C(=O)CSCC(=O)Nc2cc(C)on2)C(C(=O)NC2CCCCC2)c2ccc(O)c(O)c2)cc1 (centres undefined)	2.6µM*	-1	-28	-2	-4%
O=C(N/N=C/c1ccccc1)c1ccc(NC(=O)c2ccc(F)cc2)cc1	-14%	49*	13	58*	?
CCN(CC)CCCn1c(C)cc2c(c1=O)C(c1ccc(OC)c(OC)c1OC)C(C#N)=C(N)O2 (centres undefined)	0.93µM*	-6	-31	-8	?
CCOC(=O)Cn1c(=O)c2c(nc(Br)n2Cc2ccc(Cl)cc2)n(C)c1=O	·	6	·	-15	11%
O=C(NC1CCCC1)c1ccc(CSc2nc3ccncc3n2Cc2cccc(F)c2)cc1	·	·	-2	·	·
CC(=O)Nc1ccc(OCC(=O)c2ccc(C)cc2C)cc1	·	14	-24	20	?
CCc1ccc(/C=C2\SC(=S)N(CCC(=O)NCCCN3CCOCC3)C2=O)cc1	?	45*	-74*	46*	5%
Cc1ccc(NC(=O)N2CCCC(c3ccccc3)C2)cc1 (centres undefined)	4%	22*	8	26	17%
COC(=O)C1=CNC=C(C(=O)OC)C1c1ccccc1Cl	10%	-2	88	-13	-25%
Cc1ccc(OCC(O)Cn2c(=N)n(CCN3CCOCC3)c3ccccc32)cc1 (centres undefined)	19%	2	-2	6	?
C[C@H]1CN(S(=O)C(C)(C)C)[C@@H](CCO)/C1=C\c1ccccc1 (some centres undefined)	·	·	3	·	·
O=C(COC(=O)C1=Cc2ccccc2OC1)NCc1ccccc1	?	·	-12	·	0%
O=C(Nc1cccnc1)c1cc(-c2ccc(Br)cc2)nc2ccccc12	-8%	-1	40	5	?
O=C(Nc1ccc(Cl)cc1)c1ccc(-n2cnnc2)cc1	·	·	6	·	·
CC(C)OCCCNC(=O)c1ccc2c(c1)S(=O)(=O)c1ccccc1C2=O	9.3µM*	-2	0	-6	-22%
COCc1cn(-c2nc3ccccc3s2)nn1	·	·	41	·	·
Nc1cc(N)nc(SCc2nnnn2-c2ccc(Cl)cc2)n1	?	0	-1	7	21%
CCCN1C2CCCC1CC(NC(=O)c1ccc(Br)cc1)C2 (centres undefined)	13%	-4	41	1	?
O=C(CSc1nc(=O)n(CCN2CCOCC2)c2c1CCC2)Nc1ccc(OC(F)(F)F)cc1	-32%	·	-60*	·	10µM*
COc1cccc(NC(=O)COc2ccccc2)c1	-8%	28*	64	·	75%
COc1cccc(C(C(=O)NC(C)(C)C)N(CC(C)C)C(=O)CCC(=O)Nc2cc(C)on2)c1OC (centres undefined)	23%	-1	20	-17	?
Cc1cc(-c2ccc(C)c(S(=O)(=O)N3CCOc4ccc(Cl)cc43)c2)on1	·	·	-40	·	·
COCC(C)NC(=O)c1ccc2c(c1)S(=O)(=O)c1ccccc1C2=O (centres undefined)	?	9	?	-13	-29%
Cn1cc(Br)c(C(=O)NNC(=O)c2ccc(Cl)cc2)n1	-1%	39*	-3	35	73%
SMILES	Pf growth 96h	CHX counter	HCMV inh	Shiga toxin inh	Pf growth 48h
CSc1ccc(CNc2ccccn2)cc1	8%	38*	-21	117*	97%
Cc1ccc2oc(C(=O)N(C)Cc3cnccn3)c(C)c2c1	?	35*	10	120*	2.9µM*
COc1ccccc1CCN1C(=S)NC(C)(C)CC1(C)O (centres undefined)	9.3µM*	-5	-6	-12	?
Cc1ccc(NC(=O)c2ccc(NC(=O)c3ccccc3)cc2)cc1C	1.2µM*	46*	?	56*	25%
O=[N+]([O-])c1nn(-c2ccc3c(c2)OCCO3)n(O)c1=NCc1ccccc1Cl	i	46*	29	90*	66%
O=C(C1CC(c2ccccc2O)=NO1)N1CCC2(CC1)OCCO2 (centres undefined)	214%	25*	92	55	·
COCCn1c(C(F)(F)F)ccc(NC(=O)c2ccccc2)c1=O	140%	48*	29	51*	125%
Cc1cc(C)c(NC(=O)COC(=O)/C=C/c2cccs2)c(C)c1	12%	2	-39	-8	2%
CC(C)c1nnc(NC(=O)Cc2ccc(Br)cc2)s1	-13%	-2	-27	-11	12%
Cc1ccc2c(c1)N(C(=O)CCC(=O)NCc1cccs1)CCO2	·	·	2	·	·
O=C1CC2(CCN(C(=O)C3CC(=O)N(c4ccc(F)cc4)C3)CC2)Oc2ccccc21 (centres undefined)	-6%	·	-30	·	-18%
CCOc1ccc(C(=O)Nc2cc(-c3nc4cc(OC)ccc4o3)ccc2C)cc1[N+](=O)[O-]	·	·	97	·	·
O=C(NCc1ccc(Cl)cc1)N1CCN(C(=O)c2ccccc2)CC1	·	·	-28	·	·
CC(C)C(=O)Nc1ccc2oc(-c3cc(F)c(F)cc3Cl)nc2c1	?	2	-2	23	?
COc1ccccc1OCCC(=O)O	24%	8	-91*	4	?
Cc1cccc(NC(=O)c2ccc([N+](=O)[O-])o2)n1	10µM*	25*	?	33	?
Cc1cc(C)c[n+](-c2nc3ccccc3nc2[N-]S(=O)(=O)c2ccc(Cl)cc2)c1	?	-1	-32	8	-2%
CN1CC(c2ccc(Cl)c(Cl)c2)[C@@]2(COc3ccccc3C2=O)[C@@]12C(=O)Nc1ccccc12 (some centres undefined)	2.1µM*	0	-9	-3	3.3µM*
O=C(Nc1ccc(Cl)c(Cl)c1)N1CCC(c2ccccc2)C1 (centres undefined)	·	·	71	·	·
O=C(NCc1ccccc1Cl)c1cnc2n(c1=O)CCS2	16%	-2	28	30	·
O=C(Nc1ccccc1)N1CCC(c2ccccc2)C1 (centres undefined)	-26%	39*	56	83*	96%
Cc1ccc(N2C(=O)/C(=C\c3ccco3)SC2=S)cc1	5%	21	22	64*	?
COc1cc(C)c(NC(=S)Nc2ccc(C)c(Cl)c2)cc1OC	37%	0	-14	-7	14%
COc1ccccc1NC(=O)c1csc2c1CCCC2	36%	8	14	30	-1%
CCC(C)NC(=O)c1cc(-c2ccc(OC)cc2)on1 (centres undefined)	37%	29*	143	66*	·
COc1cc(C2CC(=O)C=C(O)C2)cc(OC)c1OC (centres undefined)	?	-1	-5	1	5.9µM*
Cn1c(CN2CCCCC2)nc2cc(NC(=O)c3cccc(Br)c3)ccc21	4.7µM*	15	-95*!	19	·
C=C(C)C1Cc2c(C)nn(-c3nc(C)cc(C)n3)c2C1 (centres undefined)	13µM*	-3	5	13	?
C/C(=C1/C(=O)N(c2ccc([N+](=O)[O-])cc2)N=C1c1ccccc1)N(C)C	-13%	25*	·	33	-15%
